For eight sequences, binding signal results are on record in publication PMC7862700, “An all-to-all approach to the identification of sequence-specific readers for epigenetic DNA modifications on cytosine”.

What all share (assay): DAPPL (digital affinity profiling via proximity ligation, sequencing); 10 mM Tris-HCl pH 7.5, 50 mM NaCl, 1 mM DTT, 4% glycerol, room temperature, 30 min; GST-TFs on glutathione beads, 16-mer random dsDNA library, 0.1% formaldehyde crosslink after washing; high values mean tight binding
Conditions in all cases: protein: recombinant; tags: N-terminal GST; dsDNA, one strand shown

In one assay the target is T1, ERF (Homo sapiens, UniProt P50548 1-548).
T1 sequence: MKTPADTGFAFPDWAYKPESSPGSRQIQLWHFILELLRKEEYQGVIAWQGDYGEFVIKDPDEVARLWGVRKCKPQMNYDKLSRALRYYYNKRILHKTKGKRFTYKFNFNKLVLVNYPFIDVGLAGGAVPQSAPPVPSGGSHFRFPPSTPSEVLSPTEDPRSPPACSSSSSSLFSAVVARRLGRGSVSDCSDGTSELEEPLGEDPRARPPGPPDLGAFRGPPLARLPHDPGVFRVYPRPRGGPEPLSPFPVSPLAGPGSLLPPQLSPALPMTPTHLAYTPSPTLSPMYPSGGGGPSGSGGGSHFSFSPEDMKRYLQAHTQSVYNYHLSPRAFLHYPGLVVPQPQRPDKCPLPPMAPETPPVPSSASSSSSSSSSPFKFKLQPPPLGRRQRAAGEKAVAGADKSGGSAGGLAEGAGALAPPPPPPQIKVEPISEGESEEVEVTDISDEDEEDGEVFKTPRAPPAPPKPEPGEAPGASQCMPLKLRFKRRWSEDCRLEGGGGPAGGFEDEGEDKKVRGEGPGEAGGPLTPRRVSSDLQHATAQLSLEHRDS
The gist of the method:
(§1)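 Binding signal is given per hexamer as its read frequency for a factor divided by its frequency in the tag-only sample. GST-fused human transcription factors were expressed in yeast, captured on glutathione beads, barcoded with DNA and pooled with that sample, then incubated with 200 nmole of a 16-mer random double-stranded DNA library in Tris/NaCl/DTT/glycerol buffer for 30 min at room temperature. The pools were then washed, crosslinked, proximity-ligated, amplified by PCR and sequenced on an Illumina NextSeq500.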

A further assay concerns the target T2, ETV3L (Homo sapiens, UniProt Q6ZN32 1-361).
T2 sequence: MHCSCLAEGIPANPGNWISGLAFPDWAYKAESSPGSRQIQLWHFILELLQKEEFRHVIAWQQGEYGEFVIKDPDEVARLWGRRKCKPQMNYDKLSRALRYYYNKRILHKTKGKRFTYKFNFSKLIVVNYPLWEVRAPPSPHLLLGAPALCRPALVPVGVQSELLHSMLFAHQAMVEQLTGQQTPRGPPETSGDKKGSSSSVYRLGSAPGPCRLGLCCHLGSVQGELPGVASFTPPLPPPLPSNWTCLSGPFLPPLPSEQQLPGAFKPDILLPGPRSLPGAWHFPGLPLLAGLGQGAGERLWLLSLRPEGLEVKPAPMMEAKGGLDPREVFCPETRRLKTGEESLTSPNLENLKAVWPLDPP
In outline: as §1

In another assay the target is T3, ETS2 (Homo sapiens, UniProt P15036 1-469).
T3 sequence: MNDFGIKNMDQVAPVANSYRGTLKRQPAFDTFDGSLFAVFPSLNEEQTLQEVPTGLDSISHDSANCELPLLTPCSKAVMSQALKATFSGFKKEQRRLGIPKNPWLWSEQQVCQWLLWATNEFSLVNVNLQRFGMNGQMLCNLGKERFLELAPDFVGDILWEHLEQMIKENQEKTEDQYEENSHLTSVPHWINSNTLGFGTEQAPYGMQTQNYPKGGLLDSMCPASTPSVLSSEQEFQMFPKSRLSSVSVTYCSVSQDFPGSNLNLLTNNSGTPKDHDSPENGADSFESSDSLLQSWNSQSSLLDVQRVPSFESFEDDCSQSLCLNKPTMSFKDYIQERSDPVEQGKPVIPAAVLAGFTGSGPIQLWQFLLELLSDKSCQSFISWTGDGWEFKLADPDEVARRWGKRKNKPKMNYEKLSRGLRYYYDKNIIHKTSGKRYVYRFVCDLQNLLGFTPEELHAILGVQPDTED
In outline: as §1

For another assay, the target named is T4, SPDEF (Homo sapiens, UniProt O95238 1-335).
T4 sequence: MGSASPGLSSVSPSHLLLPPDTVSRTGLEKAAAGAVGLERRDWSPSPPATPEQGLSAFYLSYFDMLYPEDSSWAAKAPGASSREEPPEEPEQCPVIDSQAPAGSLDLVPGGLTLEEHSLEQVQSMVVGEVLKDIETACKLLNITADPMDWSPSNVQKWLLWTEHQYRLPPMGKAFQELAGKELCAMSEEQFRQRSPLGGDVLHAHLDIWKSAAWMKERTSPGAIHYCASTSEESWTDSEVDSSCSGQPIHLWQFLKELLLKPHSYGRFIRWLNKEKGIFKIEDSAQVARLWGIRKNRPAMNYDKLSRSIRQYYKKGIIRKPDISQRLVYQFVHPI
The gist of the method: as §1

A further assay deals with T5, ETV7 (Homo sapiens, UniProt Q9Y603 1-341).
T5 sequence: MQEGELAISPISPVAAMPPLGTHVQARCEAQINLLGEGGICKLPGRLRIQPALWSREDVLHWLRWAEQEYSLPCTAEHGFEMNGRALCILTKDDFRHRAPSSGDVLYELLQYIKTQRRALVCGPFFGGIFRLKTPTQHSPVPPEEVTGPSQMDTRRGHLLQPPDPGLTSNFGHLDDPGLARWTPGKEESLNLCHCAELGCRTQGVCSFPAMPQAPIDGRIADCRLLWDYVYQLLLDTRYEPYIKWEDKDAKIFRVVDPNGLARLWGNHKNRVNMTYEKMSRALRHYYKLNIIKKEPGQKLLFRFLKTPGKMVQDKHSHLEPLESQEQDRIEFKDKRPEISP
In outline:
as §1

For a further assay, the target named is T6, ELF5 (Homo sapiens, UniProt Q9UKW6-2 1-255).
T6 sequence: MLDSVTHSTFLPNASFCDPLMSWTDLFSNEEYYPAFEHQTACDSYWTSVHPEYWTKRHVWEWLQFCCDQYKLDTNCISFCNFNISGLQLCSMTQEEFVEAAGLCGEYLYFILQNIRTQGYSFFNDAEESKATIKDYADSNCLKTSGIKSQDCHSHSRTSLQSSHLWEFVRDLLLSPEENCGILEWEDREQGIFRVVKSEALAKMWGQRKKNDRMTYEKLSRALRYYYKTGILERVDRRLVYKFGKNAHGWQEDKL
In outline: as §1

Another assay concerns the target T7, ETV3 (Homo sapiens, UniProt P41162-2 1-143).
T7 sequence: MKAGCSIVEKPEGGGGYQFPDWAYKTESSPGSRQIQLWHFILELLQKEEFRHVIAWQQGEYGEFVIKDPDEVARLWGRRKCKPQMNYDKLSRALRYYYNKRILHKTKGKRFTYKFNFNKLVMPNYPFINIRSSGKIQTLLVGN
The gist of the method: as §1

A further assay deals with ETV6 (Homo sapiens, UniProt P41212 1-452). The gist of the method: as §1
Chain of ETV6 (P41212 whole entry): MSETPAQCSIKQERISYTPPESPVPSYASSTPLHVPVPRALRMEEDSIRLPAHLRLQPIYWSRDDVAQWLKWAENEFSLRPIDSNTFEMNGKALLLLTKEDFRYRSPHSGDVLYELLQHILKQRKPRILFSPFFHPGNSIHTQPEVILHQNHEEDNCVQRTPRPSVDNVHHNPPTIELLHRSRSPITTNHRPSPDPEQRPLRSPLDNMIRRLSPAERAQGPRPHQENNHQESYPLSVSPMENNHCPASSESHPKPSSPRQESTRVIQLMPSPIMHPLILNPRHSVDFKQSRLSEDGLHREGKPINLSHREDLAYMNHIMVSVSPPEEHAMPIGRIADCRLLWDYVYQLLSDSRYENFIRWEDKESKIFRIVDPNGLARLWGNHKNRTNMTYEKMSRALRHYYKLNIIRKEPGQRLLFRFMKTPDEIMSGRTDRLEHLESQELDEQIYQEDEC

Turning to TATTTA, the binding signal is 1.65 fold enrichment (6-mer frequency, TF over GST control) with ERF; 1.44 fold enrichment (6-mer frequency, TF over GST control) with ETV3L; 1.55 fold enrichment (6-mer frequency, TF over GST control) with ETS2; 1.47 fold enrichment (6-mer frequency, TF over GST control) with SPDEF; 1.45 fold enrichment (6-mer frequency, TF over GST control) with ETV7; 1.37 fold enrichment (6-mer frequency, TF over GST control) with ELF5. Besides, the binding signal was 1.41 fold enrichment (6-mer frequency, TF over GST control) with ETV3 and 1.43 fold enrichment (6-mer frequency, TF over GST control) with ETV6.

Turning to ATTGAT, the binding signal in the assay with ERF is 1.34 fold enrichment (6-mer frequency, TF over GST control); with ETV3L, 1.31 fold enrichment (6-mer frequency, TF over GST control); with ETS2, 1.29 fold enrichment (6-mer frequency, TF over GST control); with SPDEF, 1.32 fold enrichment (6-mer frequency, TF over GST control); with ETV7, 1.23 fold enrichment (6-mer frequency, TF over GST control); with ELF5, 1.27 fold enrichment (6-mer frequency, TF over GST control). The binding signal is 1.33 fold enrichment (6-mer frequency, TF over GST control) with ETV3 and 1.24 fold enrichment (6-mer frequency, TF over GST control) in the assay with ETV6.

Turning to ATATAG, the binding signal with ERF is 1.12 fold enrichment (6-mer frequency, TF over GST control); in the assay with ETV3L, 1.11 fold enrichment (6-mer frequency, TF over GST control); with ETS2 it was 1.11 fold enrichment (6-mer frequency, TF over GST control); in the assay with SPDEF, 1.14 fold enrichment (6-mer frequency, TF over GST control); with ETV7, 1.24 fold enrichment (6-mer frequency, TF over GST control); with ELF5, 1.13 fold enrichment (6-mer frequency, TF over GST control). Also, the binding signal was 1.19 fold enrichment (6-mer frequency, TF over GST control) with ETV3 and 1.17 fold enrichment (6-mer frequency, TF over GST control) with ETV6.

As for ATATAA, the binding signal in the assay with ERF is 1.16 fold enrichment (6-mer frequency, TF over GST control); with ETV3L, 1.23 fold enrichment (6-mer frequency, TF over GST control); with ETS2, 1.2 fold enrichment (6-mer frequency, TF over GST control); with SPDEF, 1.19 fold enrichment (6-mer frequency, TF over GST control); with ETV7 it was 1.16 fold enrichment (6-mer frequency, TF over GST control); with ELF5, 1.16 fold enrichment (6-mer frequency, TF over GST control). Also, the binding signal was 1.27 fold enrichment (6-mer frequency, TF over GST control) with ETV3 and 1.25 fold enrichment (6-mer frequency, TF over GST control) with ETV6.

Consider TAAAAG, for which the binding signal with ERF was 1.2 fold enrichment (6-mer frequency, TF over GST control); with ETV3L it was 1.1 fold enrichment (6-mer frequency, TF over GST control); with ETS2, 1.18 fold enrichment (6-mer frequency, TF over GST control); in the assay with SPDEF, 1.08 fold enrichment (6-mer frequency, TF over GST control); with ETV7 it was 1.19 fold enrichment (6-mer frequency, TF over GST control); in the assay with ELF5 it was 1.16 fold enrichment (6-mer frequency, TF over GST control). Also, the binding signal in the assay with ETV3 is 1.12 fold enrichment (6-mer frequency, TF over GST control); in the assay with ETV6 it was 1.23 fold enrichment (6-mer frequency, TF over GST control).

Take AACTTA: the binding signal is 1.29 fold enrichment (6-mer frequency, TF over GST control) with ERF; 1.14 fold enrichment (6-mer frequency, TF over GST control) in the assay with ETV3L; 1.22 fold enrichment (6-mer frequency, TF over GST control) with ETS2; 1.16 fold enrichment (6-mer frequency, TF over GST control) with SPDEF; 1.14 fold enrichment (6-mer frequency, TF over GST control) in the assay with ETV7; 1.25 fold enrichment (6-mer frequency, TF over GST control) with ELF5. The binding signal with ETV3 was 1.14 fold enrichment (6-mer frequency, TF over GST control); with ETV6, 1.32 fold enrichment (6-mer frequency, TF over GST control).

AAAACC: the binding signal was 1.22 fold enrichment (6-mer frequency, TF over GST control) with ERF; 1.18 fold enrichment (6-mer frequency, TF over GST control) with ETV3L; 1.11 fold enrichment (6-mer frequency, TF over GST control) in the assay with ETS2; 1.18 fold enrichment (6-mer frequency, TF over GST control) in the assay with SPDEF; 1.25 fold enrichment (6-mer frequency, TF over GST control) in the assay with ETV7; 1.19 fold enrichment (6-mer frequency, TF over GST control) with ELF5. Also, the binding signal was 1.08 fold enrichment (6-mer frequency, TF over GST control) with ETV3 and 1.19 fold enrichment (6-mer frequency, TF over GST control) in the assay with ETV6.

AATATG: the binding signal in the assay with ERF is 1.07 fold enrichment (6-mer frequency, TF over GST control); in the assay with ETV3L it was 1.15 fold enrichment (6-mer frequency, TF over GST control); with ETS2 it was 1.15 fold enrichment (6-mer frequency, TF over GST control); with SPDEF, 1.08 fold enrichment (6-mer frequency, TF over GST control); with ETV7, 1.21 fold enrichment (6-mer frequency, TF over GST control); with ELF5, 1.1 fold enrichment (6-mer frequency, TF over GST control). The binding signal in the assay with ETV3 is 1.14 fold enrichment (6-mer frequency, TF over GST control); with ETV6, 1.14 fold enrichment (6-mer frequency, TF over GST control).
